Measured values: PubChem BioAssay (NCI)
Compounds without any hit were thinned out: in the full panel of roughly 79,000, 15% have a hit. Active and inactive are the calls of the source. Cut-off read from the data, not from the text of the source: active = growth inhibition above about 70%; inactive = the rest.

experiment: NCI Yeast Anticancer Drug Screen. Data for the rad50 strain (AID 155);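 note: 0% = growth of vehicle-only cultures of the same strain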; conditions: S. cerevisiae rad50 strain growth inhibition; at 50.0 µM; active compounds read high
Method in brief: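 Readout: growth inhibition relative to vehicle-treated cultures. Compound exposure was carried out in a genetically defined yeast strain deficient in DNA damage repair.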

Row | Structure (SMILES) | growth inhibition
1 | BrC/C(=N\N1CCCCC1)c1ccc(Br)cc1 | 6.55% (inactive)
2 | CC1CN(CC2COc3ccccc3O2)C(C)CN1 (stereo not drawn) | 61.8% (inactive)
3 | O=C([O-])C(=O)[N-]CCC[N-]C(=O)C(=O)[N-]CCC[N-]C(=O)C(=O)[O-].[Cu+2].[Cu+2].[Na+] | -8.45% (inactive)
4 | CC(C)(C)N=Cc1ccccc1[O-].CC(C)(C)N=Cc1ccccc1[O-].[Co+2] | 4% (inactive)
5 | CN(C)c1ccc(/C=C/c2ccccc2)cc1 | -3.6% (inactive)
6 | COc1cc2c(cc1OC)C(=O)/C(=C/c1ccccc1)CC2 | 6.95% (inactive)
7 | O=C(O)c1cccc(O)c1C(=O)O | 29.2% (inactive)
8 | CCOC(=O)/C=C/CC1CCNC1 (stereo not drawn) | -22.8% (inactive)
9 | COc1ccc(C2=C/C(=C/c3ccc(N(CCC#N)CCC#N)cc3)C(=O)O2)cc1 | -75.2% (inactive)
10 | O=C(Cl)c1ccc2c(c1)C(=O)NC2=O | -6.55% (inactive)
11 | COc1cc(C(=O)NC2CCc3cc(OC)c(OC)c(OC)c3-c3ccc(OC)c(=O)cc32)cc(OC)c1OC (stereo not drawn) | 26.4% (inactive)
12 | CCCCCCC(/C=N\N=C\c1ccco1)=C\c1ccccc1 | -2.7% (inactive)
13 | NC(=O)c1ncn(C2OC(CO)C(O)C2O)c1NC=O (stereo not drawn) | 1.95% (inactive)
14 | COC(=O)C1CCC(C(=O)OC)CC1 (stereo not drawn) | -4.3% (inactive)
15 | CCN(CC)CCN(C)c1ccccc1 | 9.85% (inactive)
16 | CCc1nc2ccccc2cc1C | 5.5% (inactive)
17 | CCOC(OC(C)=O)[C@@H]1C=C[C@H](C)N(c2ccc([N+](=O)[O-])cc2)O1 (stereo partly drawn) | 25.4% (inactive)
18 | COc1cc(NCC(C#N)C#N)ccc1N=Nc1ccc([N+](=O)[O-])cc1 | 25.9% (inactive)
19 | NC(N)=NS(=O)(=O)c1ccc(Nc2c3ccccc3nc3c(C(=O)N4CCN(CCO)CC4)cccc23)cc1 | -0.4% (inactive)
20 | O=C(O)c1c2ccccc2nc2c1sc1ccccc12 | -17.9% (inactive)
21 | COc1ccc(C2Cc3cc(OC)c(OC)cc3C(c3ccccc3)N2)cc1OC (stereo not drawn) | 8.7% (inactive)
22 | OC(c1nc2ccccc2s1)(C(F)(F)F)C(F)(F)F | -14.2% (inactive)
23 | Cc1ccc(C2OC(N)=C(O)C2=O)cc1 (stereo not drawn) | -43% (inactive)
